Experimental findings from PubChem BioAssay (NCI) are described below.

About 83,000 compounds went through this panel and 20% of them were active in at least one assay; those are over-represented in the sample as a whole.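 Activity criterion: percent growth below 10, measured after cells in 96-well plates were exposed to a single compound concentration for 48 hours.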 A number with no mark means an inactive call. Activity calls are given as the source filed them.

Some test systems named below: EKVX NSCLC; SN12C renal; UO-31 renal; TK-10 renal; ACHN renal; CAKI-1 renal; A498 renal; CCRF-CEM leukemia; MOLT-4 leukemia; SR leukemia; RPMI-8226 leukemia; OVCAR-8 ovarian; OVCAR-5 ovarian; OVCAR-4 ovarian; SK-OV-3 ovarian; IGROV1 ovarian; OVCAR-3 ovarian; HS 578T breast; NCI/ADR-RES ovarian; SK-MEL-2 melanoma.
Common to all, as to assay: NCI-60 one-dose screen, 48 h (100 = growth as untreated, 0 = no growth, -100 = all killed)
Conditions in all cases: 10 µM unless noted

As for `CCOC(=O)CO`, the growth with EKVX NSCLC was 95.6%; in the assay with SN12C renal, 104%; in the assay on UO-31 renal, 72.8%; with TK-10 renal, 109%; in the assay on ACHN renal, 109%; in the assay with CAKI-1 renal it was 96.5%. For the same molecule, the growth in the assay with A498 renal is 97%; in the assay with CCRF-CEM leukemia, 102%; with MOLT-4 leukemia it was 86.4%; in the assay with SR leukemia, 95%; in the assay with RPMI-8226 leukemia, 110%; in the assay on OVCAR-8 ovarian, 109%. Besides, the growth was 105% with OVCAR-5 ovarian; 111% with OVCAR-4 ovarian; 109% in the assay with SK-OV-3 ovarian; 105% in the assay with IGROV1 ovarian; 125% in the assay with OVCAR-3 ovarian; 109% with HS 578T breast. Besides, the growth in the assay on NCI/ADR-RES ovarian was 109%.

On to `COC1CC(OC(=O)c2ccc([N+](=O)[O-])cc2)C(COC(=O)c2ccc([N+](=O)[O-])cc2)O1` (configuration not stated), for which the growth in the assay with SK-MEL-2 melanoma was 127%; in the assay on UO-31 renal, 95.6%; with TK-10 renal it was 124%; in the assay with ACHN renal, 112%; in the assay on CAKI-1 renal, 94%; with A498 renal, 83.5%. The growth in the assay on CCRF-CEM leukemia was 98.1%; in the assay on MOLT-4 leukemia it was 103%; with SR leukemia, 85.9%; in the assay on RPMI-8226 leukemia, 101%; in the assay on OVCAR-8 ovarian, 91.2%; with OVCAR-5 ovarian it was 99.7%. The growth was 97% with OVCAR-4 ovarian; 107% in the assay on SK-OV-3 ovarian; 126% in the assay with IGROV1 ovarian; 111% in the assay with OVCAR-3 ovarian; 109% with HS 578T breast; 108% in the assay on NCI/ADR-RES ovarian.

As to `C/C(O)=C(/C=N\C(=S)Nc1ccc(S(=O)(=O)Nc2nccs2)cc1)C(=O)Nc1ccccc1C`, the growth in the assay with EKVX NSCLC was 101%; in the assay with SN12C renal, 87.5%; with UO-31 renal it was 93.2%; with TK-10 renal, 111%; in the assay on ACHN renal, 99.9%; with CAKI-1 renal it was 91.9%. In addition, the growth in the assay with A498 renal is 60.5%; with CCRF-CEM leukemia it was 87.4%; in the assay with MOLT-4 leukemia, 83.7%; with SR leukemia, 79.1%; in the assay on RPMI-8226 leukemia it was 86.3%; in the assay with OVCAR-8 ovarian, 87.7%. In addition, the growth in the assay with OVCAR-5 ovarian was 103%; in the assay on OVCAR-4 ovarian, 98.7%; with SK-OV-3 ovarian, 100%; with IGROV1 ovarian, 106%; with OVCAR-3 ovarian, 97%; in the assay on HS 578T breast it was 84.1%. In the assay on NCI/ADR-RES ovarian, the growth was 105%.

For `Nc1cccc2cccc(O)c12`, the growth with EKVX NSCLC is 94.6%; with SN12C renal, 91%; in the assay on UO-31 renal, 52.8%; with TK-10 renal, 83.7%; in the assay with ACHN renal, 80%; in the assay with CAKI-1 renal, 101%. For the same molecule, the growth in the assay with A498 renal is 97.9%; in the assay on CCRF-CEM leukemia it was 52.8%; in the assay on MOLT-4 leukemia, 83%; in the assay with SR leukemia it was 58.5%; in the assay on RPMI-8226 leukemia, 85.5%; with OVCAR-8 ovarian, 86.7%. For the same molecule, the growth is 103% in the assay with OVCAR-5 ovarian; 83.1% in the assay with OVCAR-4 ovarian; 100% with SK-OV-3 ovarian; 76% with IGROV1 ovarian; 87.1% in the assay with OVCAR-3 ovarian; 82.1% with HS 578T breast. Moreover, the growth in the assay on NCI/ADR-RES ovarian was 95.5%.

Regarding `CCCCNC(=O)c1ccc(OCC)cc1`, the growth in the assay on EKVX NSCLC was 103%; with SN12C renal, 103%; with UO-31 renal, 101%; with TK-10 renal it was 105%; with ACHN renal, 109%; in the assay on CAKI-1 renal, 100%. Further, the growth in the assay on A498 renal was 94.2%; in the assay with CCRF-CEM leukemia, 94.9%; in the assay on MOLT-4 leukemia, 105%; in the assay on SR leukemia, 104%; with RPMI-8226 leukemia, 99.1%; in the assay with OVCAR-8 ovarian, 103%. Further, the growth in the assay with OVCAR-5 ovarian was 96.1%; with OVCAR-4 ovarian it was 101%; in the assay with SK-OV-3 ovarian it was 98.7%; in the assay with IGROV1 ovarian, 108%; with OVCAR-3 ovarian it was 105%; in the assay on HS 578T breast it was 101%. In addition, the growth with NCI/ADR-RES ovarian was 100%.

With `Cc1ccc(C(C)C)c(OCC(=O)O)c1`, the growth in the assay on SK-MEL-2 melanoma was 118%; in the assay on SN12C renal it was 100%; in the assay on UO-31 renal, 97%; in the assay with TK-10 renal it was 107%; in the assay on CAKI-1 renal, 110%; with A498 renal, 73.6%. Moreover, the growth in the assay on CCRF-CEM leukemia is 96.8%; in the assay on MOLT-4 leukemia, 111%; with SR leukemia it was 109%; in the assay on RPMI-8226 leukemia it was 107%; in the assay with OVCAR-8 ovarian, 101%; in the assay on OVCAR-5 ovarian it was 98.7%. The growth with OVCAR-4 ovarian is 112%; in the assay on SK-OV-3 ovarian it was 108%; in the assay with IGROV1 ovarian, 109%; in the assay on OVCAR-3 ovarian it was 113%; in the assay on HS 578T breast, 101%; in the assay on NCI/ADR-RES ovarian, 111%.

Take `Cc1ccc(OC(=O)c2ccccc2)cc1`: the growth is 122% with EKVX NSCLC; 109% with SN12C renal; 97.2% in the assay on UO-31 renal; 98.1% in the assay with TK-10 renal; 117% in the assay on ACHN renal; 114% with CAKI-1 renal. Moreover, the growth in the assay on A498 renal is 95.6%; in the assay with CCRF-CEM leukemia, 108%; in the assay on MOLT-4 leukemia, 104%; in the assay with SR leukemia, 102%; in the assay with RPMI-8226 leukemia, 113%; with OVCAR-8 ovarian, 101%. Also, the growth was 100% in the assay on OVCAR-5 ovarian; 114% with OVCAR-4 ovarian; 107% in the assay on SK-OV-3 ovarian; 132% in the assay with IGROV1 ovarian; 115% with OVCAR-3 ovarian; 141% in the assay with HS 578T breast. Moreover, in the assay with NCI/ADR-RES ovarian, the growth was 113%.

Take `CN(C)c1ccc(O)c2c1CC1CC3C(N(C)C)C(=O)C(C(N)=O)=C(O)C3(O)C(=O)C1=C2O` (configuration not stated): the growth was 17.6% in the assay on SK-MEL-2 melanoma; 35.6% in the assay on SN12C renal; 23.6% with UO-31 renal; 35.5% in the assay with ACHN renal; -3.07% (active) in the assay with CAKI-1 renal; 26.2% with A498 renal. Moreover, the growth with CCRF-CEM leukemia was 44.9%; in the assay with MOLT-4 leukemia, 79.1%; in the assay on SR leukemia it was 24.1%; with RPMI-8226 leukemia, 20.6%; in the assay with OVCAR-8 ovarian, 38.3%; in the assay on OVCAR-5 ovarian it was 63.4%. Moreover, the growth in the assay on OVCAR-4 ovarian was 57.8%; in the assay with SK-OV-3 ovarian, 45.2%; in the assay on IGROV1 ovarian, 38.4%; in the assay with OVCAR-3 ovarian it was 46.6%; in the assay with HS 578T breast, 48.9%; in the assay with NCI/ADR-RES ovarian, 66.7%.

On to `CS(=O)(=O)c1ccc(/C=C\C(=O)O)cc1`, for which the growth in the assay on SK-MEL-2 melanoma is 109%; in the assay with UO-31 renal, 83.5%; in the assay on TK-10 renal it was 101%; with ACHN renal, 108%; in the assay on CAKI-1 renal, 98.2%; in the assay with A498 renal, 48.6%. The growth in the assay on CCRF-CEM leukemia was 101%; with MOLT-4 leukemia, 111%; in the assay with SR leukemia it was 62.3%; in the assay with RPMI-8226 leukemia, 98.8%; in the assay on OVCAR-8 ovarian it was 104%; in the assay with OVCAR-5 ovarian, 105%. The growth is 98.2% in the assay on OVCAR-4 ovarian; 106% in the assay on SK-OV-3 ovarian; 120% in the assay with IGROV1 ovarian; 102% in the assay on OVCAR-3 ovarian; 81.7% with HS 578T breast; 104% with NCI/ADR-RES ovarian.
